# From PubChem BioAssay (NCATS)
# Records with an inconclusive call do not appear. Where a call stands in place of a potency, no number is given. Unmarked numbers belong to inactive results. Calls of active or inactive are those of the source. Calls come from the whole dose curve; as a rule, active = well fitted inhibition curve with a large enough effect; inconclusive = small, poorly fitted or top-dose-only effect; inactive = flat fitted curve, though single readings scatter.
# Key:
# Experiment in all cases: qHTS profiling for inhibitors of Plasmodium falciparum proliferation (AID 504749); note: nearly all actives have a fitted effect of over 60% in size
# Details in all cases: P. falciparum in erythrocytes, SYBR Green DNA, 72 h; series mostly up to 28.7 µM
# [1] = system: CP238
# In short: (§1)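 Readout was DNA-dye fluorescence from lysed cultures, ex 485/em 535 nm. Parasitized red cells had grown 72 h with compound; data scaled between 0.29 uM artemisinin and DMSO wells and corrected using vehicle-only plates.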
# [2] = system: CP247
# In short: as §1
# [3] = system: CP250
# In short: as §1
# [4] = system: CP252
# In short: as §1
# [5] = system: CP256
# In short: as §1
# [6] = system: CP262
# In short: as §1
# [7] = system: CP265
# In short: as §1
# [8] = system: CP266
# In short: as §1
# [9] = system: CP268
# In short: as §1
# [10] = system: CP269
# In short: as §1
# [11] = system: CP297
# In short: as §1
# [12] = system: CP305
# In short: as §1
# [13] = system: CP315
# In short: as §1
# [14] = system: CP325
# In short: as §1
# [15] = system: CP329
# In short: as §1
# [16] = system: DIV17
# In short: as §1
# [17] = system: DIV30
# In short: as §1
# [18] = system: Dd2
# In short: as §1
# [19] = system: ECU
# In short: as §1
# [20] = system: FAB9
# In short: as §1
# [21] = system: JCK
# In short: as §1
# [22] = system: N140
# In short: as §1
# [23] = system: P94_40
# In short: as §1
# [24] = system: PC15
# In short: as §1
# [25] = system: PC26
# In short: as §1
# [26] = system: PC49
# In short: as §1
# [27] = system: SC27B
# In short: as §1
# [28] = system: TAB113
# In short: as §1
# Potency is the fitted concentration of half-maximal effect.
compound,measurement,setting,value
CN(C)[C@H]1C(=O)C(C(N)=O)=C(O)[C@]2(O)C(=O)C3=C(O)c4c(O)cccc4[C@@](C)(O)[C@H]3C[C@@H]12,Potency,[1],inactive
same,Potency,[2],inactive
same,Potency,[3],inactive
same,Potency,[4],inactive
same,Potency,[5],inactive
same,Potency,[6],inactive
same,Potency,[7],inactive
same,Potency,[8],inactive
same,Potency,[9],inactive
same,Potency,[10],inactive
same,Potency,[11],inactive
same,Potency,[12],inactive
same,Potency,[13],inactive
same,Potency,[14],inactive
same,Potency,[15],inactive
same,Potency,[16],inactive
same,Potency,[17],inactive
same,Potency,[18],1.78 µM (active)
same,Potency,[19],inactive
same,Potency,[20],inactive
same,Potency,[21],inactive
same,Potency,[22],inactive
same,Potency,[23],inactive
same,Potency,[24],inactive
same,Potency,[25],inactive
same,Potency,[26],inactive
same,Potency,[27],inactive
same,Potency,[28],inactive
